Results: publication PMC11006913

target: MSX2 (Homo sapiens, UniProt P35548 130-214, R199I); assay: PBM; 200 nM protein, PBS; conditions: dsDNA, one strand shown
Sequence (P35548 130-214 R199I): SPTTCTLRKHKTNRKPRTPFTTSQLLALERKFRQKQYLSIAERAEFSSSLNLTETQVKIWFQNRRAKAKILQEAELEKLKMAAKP

Row | Sequence | binding signal
1 | GCGCGGGA | 9.54 upbm affinity estimate (log intensity, higher = more binding, comparable within an allelic series)
2 | CGTGCCGC | 9.41 upbm affinity estimate (log intensity, higher = more binding, comparable within an allelic series)
3 | CGGGCTGC | 9.39 upbm affinity estimate (log intensity, higher = more binding, comparable within an allelic series)

target: ALX3 (Homo sapiens, UniProt O95076 139-225, N203Q); assay: PBM; 200 nM protein, PBS; conditions: dsDNA, one strand shown
Sequence (O95076 139-225 N203Q): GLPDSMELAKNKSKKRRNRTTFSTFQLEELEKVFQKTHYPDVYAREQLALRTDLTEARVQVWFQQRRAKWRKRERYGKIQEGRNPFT

Row | Sequence | binding signal
4 | ACTAATAA | 8.53 upbm affinity estimate (log intensity, higher = more binding, comparable within an allelic series)
5 | CTCCCGGC | 7.65 upbm affinity estimate (log intensity, higher = more binding, comparable within an allelic series)
6 | CTGGGGGA | 7.77 upbm affinity estimate (log intensity, higher = more binding, comparable within an allelic series)

target: MSX2 (Homo sapiens, UniProt P35548 130-214); assay: PBM; 200 nM protein, PBS; conditions: dsDNA, one strand shown
Sequence (P35548 130-214): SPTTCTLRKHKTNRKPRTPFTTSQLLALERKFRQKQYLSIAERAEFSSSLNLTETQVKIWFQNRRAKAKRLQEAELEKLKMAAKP

Row | Sequence | binding signal
7 | GCGCGGGA | 9.49 upbm affinity estimate (log intensity, higher = more binding, comparable within an allelic series)
8 | CGTGCCGC | 9.35 upbm affinity estimate (log intensity, higher = more binding, comparable within an allelic series)
9 | CGGGCTGC | 9.57 upbm affinity estimate (log intensity, higher = more binding, comparable within an allelic series)

target: MSX2 (Homo sapiens, UniProt P35548 130-214, F161Y); assay: PBM; 200 nM protein, PBS; conditions: dsDNA, one strand shown
Sequence (P35548 130-214 F161Y): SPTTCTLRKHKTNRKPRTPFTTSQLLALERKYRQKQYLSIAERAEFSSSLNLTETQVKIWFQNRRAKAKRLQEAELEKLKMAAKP

Row | Sequence | binding signal
10 | GCGCGGGA | 9.51 upbm affinity estimate (log intensity, higher = more binding, comparable within an allelic series)
11 | CGTGCCGC | 9.43 upbm affinity estimate (log intensity, higher = more binding, comparable within an allelic series)
12 | CGGGCTGC | 9.57 upbm affinity estimate (log intensity, higher = more binding, comparable within an allelic series)
